Screening data (PubChem)
Rows were chosen to be rich in hits. Some 2.3% of all compounds tested hit in one or more screens of this group.
Gli-Sufu block: blocks Gli-Sufu signaling in a luciferase reporter | Sufu-KO-LIGHT fibroblasts, Gli luciferase reporter luminescence | inhibition, % at 5 µM | actives 0.74% (n = 340,000) | AID 588413;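 active = inhibition above about 55%, limit read from the data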
LMP1 NFkB inh: inhibitors of Epstein-Barr LMP1-induced NF-kappaB reporter | LMP1-induced NF-kappaB luciferase reporter cells, luminescence | inhibition, % at 12.5 µM | actives 0.69% (n = 350,000); in the data active = inhibition above about 41%; inconclusive = no clear call, values can overlap the other calls
697 NFkB inh: lowers PMA/ionomycin-induced NF-kB signal in 697 B cells | actives 0.33% (n = 330,000) | inhibition, % at 4 µM | 697 B-cell NF-kB luciferase reporter, 16 h; in the data active = inhibition above about 35%
Jurkat NFkB inh: lowers PMA/ionomycin-induced NF-kB signal in Jurkat cells; PMA/ionomycin-induced NF-kB luciferase reporter, luminescence; inhibition, % at 4 µM; actives 0.53% (n = 330,000); AID 435003; in the data active = inhibition above about 50%
TRPM1 prom inh: inhibitors of MITF-driven TRPM1 promoter in melanoma cells; SK-MEL-5 TRPM1 promoter luciferase, 24 h; inhibition, % at 12.5 µM; actives 0.83% (n = 330,000); AID 488899;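 active = mean inhibition across replicates of 60% or more, whatever share of single replicates reaches that level; inconclusive = some that reach 60%, reason not given; inactive = mean inhibition across replicates below 60%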
Shn3 inh set2: Schnurri-3 reporter inhibition in Clone20 osteoblasts; inhibition, % at 12.5 µM; Clone20 osteoblast Shn3 3'UTR firefly luciferase, 24 h; actives 0.52% (n = 360,000);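 active = mean inhibition of at least 75% with every replicate also reaching 75%; inconclusive = mean inhibition at least 75% but some replicate below; inactive = mean inhibition below 75%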
Hits are given with their value; – = inactive; ? = inconclusive; · = no result given.

SMILES	Gli-Sufu block	LMP1 NFkB inh	697 NFkB inh	Jurkat NFkB inh	TRPM1 prom inh	Shn3 inh set2
CN1C2CCC1/C(=C/c1ccccn1)C(=O)/C2=C\c1ccccn1	–	93	·	·	97	93
O=c1[nH]c(CN2CC=C(c3ccccc3)CC2)nc2cc(C(F)(F)F)ccc12	–	44	–	–	–	–
O=c1[nH]c2ccccc2n1C1CCN(C(c2ccccc2OC(F)(F)F)c2nnnn2-c2ccc3c(c2)OCCO3)CC1 (centres undefined)	·	·	·	·	·	–
O=C1NC2C(O)C(O)C(O)C(O)C2c2cc3c(c(O)c21)OCO3 (centres undefined)	72	92	·	·	72	87
COc1cc2c(c(OC)c1OC)-c1ccc(O)c(=O)cc1[C@@H](NC(C)=O)CC2	–	–	–	–	–	–
CC(=O)OC1CC2(O)C3CCC4CC(O)CCC4(C)C3CCC2(C)C1C1=CC(=O)OC1 (centres undefined)	–	72	·	·	71	–
COc1cccc([C@@]2(O)CCCC[C@@H]2CN(C)C)c1	–	–	–	–	–	–
C=C1C(=O)OC2CC3(C)OC3C3OC3C3=CC(OC3=O)C12 (centres undefined)	·	·	·	·	·	94
CN1CN(c2ccccc2)C2(CCN(CCCSc3ccccc3NC(=O)/C=C/c3ccccc3)CC2)C1=O	–	–	·	·	69	–
COC(=O)C1=C(c2ccc3ccccc3c2)C[C@@H]2CC[C@H]1N2C	–	–	–	–	–	–
COc1ccc(CNCCc2c(C)[nH]c3ccc(OC(F)(F)F)cc23)c(OC)c1	57	–	–	–	92	90
C[C@H]1O[C@@H](OC2CC[C@]3(C=O)[C@H]4CC[C@]5(C)[C@@H](C6=CC(=O)OC6)CC[C@]5(O)[C@@H]4CC[C@]3(O)C2)CC2OC(C)(C)OC21 (some centres undefined)	–	65	·	·	67	–
COc1cccc2c1C(=O)c1c(O)c3c(c(O)c1C2=O)CC(O)(C(C)=NO)CC3OC1CC(N)C(O)C(C)O1 (centres undefined)	–	42	·	·	70	–
CC12CC[C@H]3[C@@H](CCC4(O)C[C@H](O)CCC34/C=N/NC(=O)c3ccccc3Cl)C1(O)CCC2C1=CC(=O)OC1 (some centres undefined)	–	–	–	–	–	–
CCCCN(Cc1ccccc1)C1CCN(CCc2ccccc2)CC1	–	–	–	–	–	–
CC(=O)O[C@H]1CCC2C3CCC4=CC(=O)CCC4=C3C=C[C@@]21C (some centres undefined)	–	–	–	–	–	–
C#C[C@]1(O)CC[C@H]2[C@@H]3CCC4=CC(=O)CC[C@]4(C)[C@H]3CC[C@@]21C	–	81	–	–	–	–
COc1ccc(C2CN(C)CC2C(=O)c2ccc(C)cc2)cc1Cl (centres undefined)	–	–	–	–	–	–
O=C1NC(=O)C(CCc2ccncc2)(CCc2ccncc2)C(=O)N1C1CCCCC1	–	–	–	–	–	–
CCOC(=O)c1ccc(-[n+]2c(-c3ccccc3)cc(-c3ccccc3)cc2-c2ccccc2)cc1	–	–	–	–	77	·
Cc1cccc(-n2c(O)c(/C=C3/C(c4ccccc4)=Nc4ccccc43)c(=O)[nH]c2=O)c1	–	–	–	–	–	–
O=C1NC(=O)N(C2CCCCC2)C(=O)C1C1c2ccccc2C(=O)N1Cc1ccccc1 (centres undefined)	–	78	–	–	–	–
O=C1NC(=O)N(Cc2ccc(F)cc2)C(=O)/C1=C\C=C\c1ccco1	–	–	–	–	93	–
N[C@@H](Cc1ccc(N(CCCl)CCCl)cc1)C(=O)O	–	50	–	–	–	–
CCOc1ccccc1N=C1SCCCN1C	–	–	–	–	–	–
SMILES	Gli-Sufu block	LMP1 NFkB inh	697 NFkB inh	Jurkat NFkB inh	TRPM1 prom inh	Shn3 inh set2
COc1ccc(C(C)=O)cc1CC(C(=O)c1ccc(C)c(C)c1)N(C)C (centres undefined)	–	–	–	–	–	–
COc1cc2c3cc1Oc1cc(ccc1O)C[C@@H]1c4c(cc(OC)c(O)c4Oc4ccc(cc4)C[C@H]3N(C)CC2)CCN1C	–	83	–	–	–	–
COC(=O)[C@@H]1[C@@H](C(=O)OC)C2(c3ccccc3-c3ccccc32)N(c2ccc(Cl)cc2)N1C#N	–	–	–	–	93	–
NC(Cc1ccc(Cl)cc1)c1csc(Nc2cnccn2)n1 (centres undefined)	·	·	·	·	·	–
CCN(CC)C(=O)c1ccc(NC(=O)c2ccc(N3CCCC3=O)cc2)cc1	–	–	–	–	–	–
COc1cc2c3cc1Oc1c(OC)c(OC)cc4c1[C@H](Cc1ccc(cc1)Oc1cc(ccc1O)C[C@H]3N(C)CC2)N(C)CC4	–	–	–	–	80	–
COc1cc(C(=O)NN=Cc2ccc(N(CCCl)CCCl)cc2)cc(OC)c1OC	–	–	·	·	–	–
c1ccc(C2OCCN3CCCCC23)cc1 (centres undefined)	–	–	–	–	–	–
O=C(CCc1ccccc1)N1Cc2cc(-c3ccccc3)ccc2-n2nncc2C1	·	·	·	·	·	–
Cc1cc2c(C(C)C)c(O)c(O)c(C=O)c2c(O)c1-c1c(C)cc2c(C(C)C)c(O)c(O)c(C=O)c2c1O	·	·	·	·	·	92
Cc1ccc(N2C(=O)NC(=O)/C(=C/c3ccoc3)C2=O)cc1	–	–	·	·	–	–
CCc1ccc(N2C(=O)NC(=O)/C(=C\C=C\c3ccco3)C2=O)cc1	–	–	–	–	102	–
CN(C)C(=S)SSC(=S)N(C)C	68	–	·	·	–	–
c1ccc(-c2cc(-c3ccccc3)[n+](-c3ccccc3)c(-c3ccccc3)c2)cc1	73	–	–	–	92	–
O=C(N/N=C/C1C(=O)NC(=S)N(c2ccccc2)C1=O)c1cc(Br)c(O)c(Br)c1 (centres undefined)	–	52	–	–	–	–
O=C(CF)N(O)c1ccc(C=Cc2ccccc2)cc1	–	88	·	·	–	–
CC(C)c1ccc(N2C(=O)NC(=O)/C(=C/C=C/c3ccco3)C2=O)cc1	–	–	·	·	99	–
CC12CCC3C(CCC4(O)CC(O)CCC34C=NO)C1(O)CCC2C1=COC(=O)C1 (centres undefined)	–	62	·	·	69	–
